Pf growth 48h – inhibits P. falciparum growth in the first generation, 48 h. Potency, µM (highest dose often 28.7 µM), for inactives: at the top dose activity change, negative = inhibition, actives largely listed as inhibitors. P. falciparum luciferase growth in erythrocytes, 48 h. actives 5.9% (n = 310,000); note: % is set by controls: 0 for no effect and ±100 for the full control effect
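Here the parasites carry a stable luciferase gene and grow inside erythrocytes in Albumax-based RPMI medium with compound for one erythrocytic cycle. Activity is scored as loss of luminescent signal.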
AmpC detergent – AmpC beta-lactamase inhibition with detergent present. P00811. AmpC hydrolysis of nitrocefin, absorbance 480 nm, 0.01% Triton. Potency, µM (doses to about 114 µM), for the others: at the top dose activity change, negative = inhibition, most hits filed as inhibitors. actives 0.041% (n = 370,000). AID 485294;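 note: 0% = no-compound wells and -100% = no-enzyme wells; nearly all actives have a fitted effect of over 25% in size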
Target sequence (P00811 whole entry, looked up): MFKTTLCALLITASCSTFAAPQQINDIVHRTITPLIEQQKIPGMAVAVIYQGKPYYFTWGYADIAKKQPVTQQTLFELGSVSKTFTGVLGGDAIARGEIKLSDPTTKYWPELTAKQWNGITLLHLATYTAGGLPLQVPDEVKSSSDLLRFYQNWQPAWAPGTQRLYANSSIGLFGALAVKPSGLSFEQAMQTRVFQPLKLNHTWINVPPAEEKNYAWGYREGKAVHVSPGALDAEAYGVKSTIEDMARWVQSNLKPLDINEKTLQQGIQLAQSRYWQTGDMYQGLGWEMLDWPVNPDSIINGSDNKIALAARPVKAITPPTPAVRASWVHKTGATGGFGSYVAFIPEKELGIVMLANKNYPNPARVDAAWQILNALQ
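AmpC (5.3 nM in the dispensed reagent) in 20 mM phosphate pH 7.0 with 0.01% (detergent screen) or 0.0001% Triton X-100 was preincubated with compounds for 15 min at room temperature. Nitrocefin was then added from an 800 uM solution, and hydrolysis was followed at 480 nm.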
HCV inhibitor – HCV inhibition. actives 3.4% (n = 340,000). Huh7.5.1 HCVcc-Cre infection, luciferase reporter, 44 h. AID 651820. Potency, µM (series often up to 41.8 µM), inactives show at the top dose activity change, negative = inhibition, actives largely listed as inhibitors; note: % is set by controls: 0 for no effect and ±100 for the full control effect
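Compounds are dispensed onto cells plated 4 h earlier at 1,000 per well, with HCVcc-Cre virus (about 0.5 moi) added next. Following 44 h of culture, luminescent signal is measured for 15 sec after 15 min with substrate at room temperature.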
Pf growth 96h – P. falciparum growth inhibition at 96 hour, primary screen for plastid delayed-death inhibitors. P. falciparum luciferase reporter growth, 96 h. Potency, µM (titrated, usually from 28.7 µM), for inactives: top-dose activity change, negative = inhibition, most hits filed as inhibitors. actives 6.9% (n = 320,000). AID 504834; note: % is set by controls: 0 for no effect and ±100 for the full control effect
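P. falciparum expressing integrated firefly luciferase, in erythrocytes at 2% hematocrit, 0.05% parasitemia, incubated with compounds 96 h at 37 C, 5% CO2. Growth inhibition read as loss of luminescence; two-generation exposure targets delayed-death apicoplast inhibitors.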
AMA1 RON2 block – inhibitors of Plasmodium falciparum AMA1-RON2 interaction; AlphaScreen AMA1-biotinylated RON2 peptide binding; Potency, µM (highest dose often 58.2 µM), inactives show at the top dose activity change, negative = inhibition, hits mostly inhibitors; actives 0.2% (n = 360,000); AID 720542;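 note: 0% = vehicle wells and -100% = peptide control; nearly all actives have a fitted effect of over 45% in size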
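AMA1 (3D7) with his tag at 25 nM final met compounds first, then biotinylated RON2 peptide at 25 nM; detection used donor plus acceptor beads, 10 µg/mL apiece, read by AlphaScreen after 30 min at room temperature.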
AmpC inh no detg – inhibitors of E. coli AmpC beta-lactamase without detergent | actives 0.52% (n = 330,000) | P00811 | Potency, µM (doses to about 57.1 µM), without a hit: top-dose activity change, negative = inhibition, hits mostly inhibitors | AID 485341 | AmpC nitrocefin hydrolysis, absorbance 480 nm, 0.0001% Triton;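 note: plate controls were no compound for no effect and no enzyme for full effect; nearly all actives have a fitted effect of over 20% in size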
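AmpC (5.3 nM in the dispensed reagent) in 20 mM phosphate pH 7.0 with 0.01% (detergent screen) or 0.0001% Triton X-100 was preincubated with compounds for 15 min at room temperature. Nitrocefin was then added from an 800 uM solution, and hydrolysis was followed at 480 nm.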
HCV inh confirm – confirmation of hepatitis C virus inhibitors; Potency, µM (series often up to 41.8 µM), inactives show at the top dose activity, negative = inhibition, hits mostly inhibitors; shares compounds with HCV inhibitor; actives 78% (n = 640); HCVcc-Cre infectious virus cell assay, luciferase, inhibition; note: nearly all actives have a fitted effect of over 80% in size
HCV cytotox – host cell cytotoxicity counter-screen for HCV inhibitors; HCV host cell line cytotoxicity counterscreen; actives 22% (n = 640); shares compounds with HCV inhibitor; Potency, µM (highest dose often 41.8 µM), without a hit: at the highest dose activity change, negative = cytotoxicity, usual class: inhibitors; AID 720576;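 note: 44 h compound exposure; % is set by controls: 0 for no effect and ±100 for the full control effect; nearly all actives have a fitted effect of over 55% in size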
Starred values were filed as active, the others as inactive; ? = inconclusive; nt = no result shown; [ ] = dose if it differs, or a comment. Only some compounds are listed: those with a hit (about 11% of all), similar ones and a draw of the others. Calls come from the whole dose curve; as a rule, active = well fitted curve in the direction sought with a large enough effect; inconclusive = small, poorly fitted or top-dose-only effect, or another doubt; inactive = no such curve, though single readings can be large; an effect the other way counts as inactive or inconclusive. Potency is the fitted concentration of half-maximal effect.

SMILES	Pf growth 48h	AmpC detergent	HCV inhibitor	Pf growth 96h	AMA1 RON2 block	AmpC inh no detg	HCV inh confirm	HCV cytotox
Cc1ccc(-n2c(-c3ccc(Br)cc3)c[n+]3c2CCc2ccc4cccnc4c2-3)cc1	1.7µM*	-2%	2.5µM*	0.47µM*	2%	69%	6.3µM*	14µM*
C/C(=N/Nc1nc(C)cc(-c2ccccc2)n1)c1ccco1	-27%	-11%	?	nt	8%	-6%	nt	nt
CCC(=O)N1CCCc2cc(S(=O)(=O)N3CCC(C(=O)Nc4ccc(C#N)cc4)CC3)ccc21	nt	0%	nt	nt	nt	nt	nt	nt
O=C(Nc1ncc(Cc2ccc(SC(F)F)cc2)s1)c1ccccc1	-9%	-2%	?	?	49%	-22%	14µM*	28µM*
Cn1nnnc1Sc1ncnc2scc(-c3ccc(C#N)cc3)c12	4.7µM*	5%	nt	1.9µM*	nt	-11%	25µM*	25µM*
O=c1c2cc(C(F)(F)F)ccc2sn1-c1ccccc1	nt	nt	nt	nt	8%	nt	nt	nt
Cc1ccc(C)c(NC(=S)NC(NC(=O)Cc2cccc3ccccc23)C(Cl)(Cl)Cl)c1 (stereo not drawn)	nt	-17%	2.2µM*	2.6µM*	-15%	-31%	11µM*	31µM*
O=C(NC1(C(F)(F)F)C(=O)Nc2c1c(=O)[nH]c(=O)n2CCc1ccccc1)c1ccc(Cl)cc1 (stereo not drawn)	nt	5%	nt	nt	nt	nt	nt	nt
Cc1[nH]nc2c1-c1nc3ccccc3nc1C(C)(C)C2	nt	-3%	5.6µM*	4%	4%	27%	7.9µM*	?
COc1ccc([C@@H]2C[C@H]3CN(c4ccccc4)C(=O)[C@]34CCCN24)c(OC)c1OC	?	-8%	24%	7%	5%	42%	nt	nt
COc1cccc(/C=C/c2nc(C#N)c(N3CCCCC3)o2)c1	nt	1%	nt	nt	nt	nt	nt	nt
C[C@H](O)[C@H]1CC[C@H]2[C@@H]3CCC4=CC(=O)CC[C@]4(C)[C@H]3CC[C@]12C	-4%	2%	-14%[8.37 µM]	-16%	10%	85%	nt	nt
CCOC(=O)c1cccc(NC(=O)c2cc3sccc3n2C)c1	116%	-2%	3.2µM*	nt	-12%	-27%	25µM*	-29%
Cn1cc(SCC(=O)Nc2ccc3c(c2)OCO3)c2ccccc21	nt	?	-6%	?	11%	-41%	nt	nt
c1ccc(-c2nn(-c3ccccc3)[n+](-c3ccccc3)n2)cc1	nt	nt	3.2µM*	nt	23%	nt	25µM*	?
O=C(NC1CCCCC1)N1CCN(c2ccc([N+](=O)[O-])cc2)CC1	-14%	?	?	?	-13%	-15%	nt	nt
COc1cc(NC(=O)c2cc(Cl)c(OC)c(Cl)c2)ccc1NC(=O)c1cc2ccccc2o1	nt	8%	nt	nt	nt	nt	nt	nt
O=C1S/C(=C/c2ccc(N3CCOCC3)o2)C(=O)N1Cc1c(F)cccc1Cl	5%	2%	?	nt	27%	-10%	13µM*	11%
COc1ccc(-c2c(C#Cc3ccsc3)c3cc(-c4ccc5[nH]ccc5c4)ccc3n2C)cc1	?	-1%	-3%	?	-10%	-21%	nt	nt
COc1cc(/C=C2\C(=N)N3N=C(S(C)(=O)=O)SC3=NC2=O)ccc1OS(=O)(=O)c1ccccc1	4%	-4%	nt	?	nt	-47%	nt	nt
C=CCn1c(-c2cccs2)nc2ccccc21	9%	-5%	?	4%	1%	-9%	-28%	-35%
Cc1cc(C)cc(NC(=O)c2nnn(Cc3cc(C)ccc3C)c2N)c1	?	?	?	10µM*	-1%	-10%	11µM*	23%
